Screening data deposited in PubChem by The Scripps Research Institute Molecular Screening Center.
The full list was thinned out, with hits kept by preference.
GBA enhancer: enhancers of human beta-glucosidase activity in Gaucher fibroblasts; P04062; L444P Gaucher fibroblasts, 4-MU-glucoside fluorescence, 3 days; activation, % at 10 µM; 0.44% of 30,000 active; AID 784; in the data active = activation above about 65%;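 note: 0% = vehicle wells and 100% = positive control wells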
Target sequence (P04062 whole entry L483P): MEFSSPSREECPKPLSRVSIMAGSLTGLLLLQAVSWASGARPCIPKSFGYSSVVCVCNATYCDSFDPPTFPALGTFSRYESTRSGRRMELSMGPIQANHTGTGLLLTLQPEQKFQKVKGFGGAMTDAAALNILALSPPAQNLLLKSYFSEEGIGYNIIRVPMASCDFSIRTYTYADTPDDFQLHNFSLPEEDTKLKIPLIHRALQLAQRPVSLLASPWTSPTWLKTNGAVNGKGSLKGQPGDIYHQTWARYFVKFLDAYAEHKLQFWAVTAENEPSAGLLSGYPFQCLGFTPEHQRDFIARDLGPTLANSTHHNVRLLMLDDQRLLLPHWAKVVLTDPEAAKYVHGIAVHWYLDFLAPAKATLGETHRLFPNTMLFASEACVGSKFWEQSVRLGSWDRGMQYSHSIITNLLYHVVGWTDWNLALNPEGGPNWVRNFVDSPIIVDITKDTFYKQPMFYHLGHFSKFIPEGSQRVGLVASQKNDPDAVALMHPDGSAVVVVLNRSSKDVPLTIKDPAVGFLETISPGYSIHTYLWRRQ
* hit, by the source's call.

SMILES	GBA enhancer
CC(C)n1cc(C(=O)N(CC(=O)NC2CCCC2)Cc2ccccc2)cn1	15
O=C(C1CC(=O)N(c2ccc(F)c(Cl)c2)C1)N1CCC2(CC1)OCCO2 (configuration not stated)	-32
O=C1CC(=O)N(c2ccc3c(c2)OCO3)C(=O)N1	81*
O=c1cccc2n1CC1CC2CN(Cc2cccc(Cl)c2Cl)C1 (configuration not stated)	404*
O[C@@H]1CCCC[C@H]1N1CCC(c2ccccc2)CC1	13
c1cncc(C2CC(c3cccs3)n3ncnc3N2)c1 (configuration not stated)	-10
O=C(Cn1cnc2sc3c(c2c1=O)CCCC3)NCCC(=O)N1CCC2(CC1)OCCO2	-9
Cc1ccccc1C1=NCC(=O)N(CC(=O)NCc2ccco2)c2sc3c(c21)CCCC3	-4
O=C1C2CCCN2C(c2ccccc2)N1c1ccccn1 (configuration not stated)	-5
COc1ccc(C(=O)N2CCCC2=O)cc1	-15
